# Assay results taken from article PMC4336329 (PLoS ONE, 2015).
# Screen size: about 310,000 compounds; about 14,000 (4.5%) showed an effect of 50% or more. Effects have a minus sign here. This excerpt belongs to a sample that is enriched for strong results.
# Target: human ether-à-go-go-related gene (hERG) potassium channel (human, UniProt Q12809)
# Experiment: primary screen, population patch clamp on CHO cells stably expressing hERG; higher = less effect of the substance
# 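Also: peak tail current of the secondary pulse compared with the same well before compound.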
# Chain of human ether-à-go-go-related gene (hERG) potassium channel (Q12809 whole entry, looked up): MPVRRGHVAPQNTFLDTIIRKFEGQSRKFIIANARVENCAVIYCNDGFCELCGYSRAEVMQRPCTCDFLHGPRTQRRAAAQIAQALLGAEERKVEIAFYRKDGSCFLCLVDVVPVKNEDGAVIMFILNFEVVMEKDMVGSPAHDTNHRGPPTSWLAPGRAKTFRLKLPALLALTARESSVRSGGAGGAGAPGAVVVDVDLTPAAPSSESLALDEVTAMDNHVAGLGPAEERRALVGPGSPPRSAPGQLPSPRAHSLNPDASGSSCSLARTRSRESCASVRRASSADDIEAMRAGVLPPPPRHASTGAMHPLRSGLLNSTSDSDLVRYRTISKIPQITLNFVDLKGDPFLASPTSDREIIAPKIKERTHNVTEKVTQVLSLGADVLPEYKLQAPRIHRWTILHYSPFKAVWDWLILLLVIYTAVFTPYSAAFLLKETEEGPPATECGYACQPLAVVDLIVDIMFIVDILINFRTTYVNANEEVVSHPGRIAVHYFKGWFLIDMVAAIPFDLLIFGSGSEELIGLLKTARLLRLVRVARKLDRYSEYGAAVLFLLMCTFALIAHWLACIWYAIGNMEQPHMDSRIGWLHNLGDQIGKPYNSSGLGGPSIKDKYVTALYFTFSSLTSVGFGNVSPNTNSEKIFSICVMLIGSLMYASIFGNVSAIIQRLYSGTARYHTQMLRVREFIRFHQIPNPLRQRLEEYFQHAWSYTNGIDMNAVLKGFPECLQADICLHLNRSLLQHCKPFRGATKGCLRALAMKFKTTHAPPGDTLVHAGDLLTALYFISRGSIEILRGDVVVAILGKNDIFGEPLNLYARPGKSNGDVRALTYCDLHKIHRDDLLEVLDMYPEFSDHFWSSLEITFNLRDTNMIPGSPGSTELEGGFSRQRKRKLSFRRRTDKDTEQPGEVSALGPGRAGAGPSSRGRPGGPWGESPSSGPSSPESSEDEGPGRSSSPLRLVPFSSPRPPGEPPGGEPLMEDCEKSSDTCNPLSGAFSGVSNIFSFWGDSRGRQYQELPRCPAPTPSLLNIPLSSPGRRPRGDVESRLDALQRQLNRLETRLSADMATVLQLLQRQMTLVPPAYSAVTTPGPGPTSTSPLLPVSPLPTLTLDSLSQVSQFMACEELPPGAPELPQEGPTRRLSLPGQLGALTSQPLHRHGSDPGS
row,Structure (SMILES),"hERG current change (%, negative = inhibition) at 10uM [%]"
1,CC(=O)OCc1cc2cccc(C)c2[nH]c1=O,-9.76
2,CCN(Cc1ccc(C#CCCO)cc1)CC1CCCN(CCc2cccc(F)c2)C1 (centres unmarked),-65.2
3,O=C(c1ccc(CS(=O)(=O)c2ccc(Br)cc2)o1)N1CCN(c2ccccn2)CC1,-36
4,Cc1ccccc1C(=O)NC1CCN(Cc2nnnn2C(C)(C)C)CC1,17.7
5,O=Cc1ccccc1OCCCOc1cccc2cccnc12,-4.59
6,COc1ccc(CCC(=O)c2ccc(OC)cc2)cc1,-1.41
7,COc1ccc(CC(C)N2CCN(c3cccc(C(F)(F)F)c3)CC2)cc1OC (centres unmarked),-65.9
8,N#Cc1nc(-c2ccco2)oc1N1CCOCC1,4.48
9,Cc1ccc(CN2CCN(Cc3cn[nH]c3C3CCCCC3)CC2CCO)cc1 (centres unmarked),-62.9
10,COc1cccc(CN2CCN(c3cccc(C(F)(F)F)c3)CC2)c1OC,-23.9
11,O=C(O)c1ccc(-n2nnnc2SCc2ccccc2)cc1,8.05
12,COc1cc(NC(=O)CSc2nc(=O)n(CCN3CCOCC3)c3c2CCC3)cc(OC)c1,-41.9
13,COc1ccc(C(C(=O)NC2CCCC2)N(C(=O)c2snc(-c3ccc(F)cc3)c2N)c2ccc(F)cc2)cc1 (centres unmarked),1.29
14,N#CC1=C(c2ccc(-c3ccccc3)cc2)COC1=O,-15.1
15,O=C(NCc1ccccc1)C1=C[C@H](C2CCCCC2)C[C@H](OCCCCO)O1,-3.07
16,CCc1nnc(NC(=O)c2ccc3c(c2)C(=O)N(C(C)(C)C)C3=O)s1,7.02
17,CCCN1CCN(CCCNC(=S)Nc2ccc(OC)cc2)CC1,-22.8
18,O=C(NNc1ccccc1)C(=O)NNS(=O)(=O)c1ccc(CCCl)cc1,2.82
19,Cc1cccc(Oc2nc(CN3CCOCC3)nc3sc4c(c23)CCCC4)c1,-29.7
20,Cc1cc2cc(CNC(=S)NC3CCCCC3)ccc2n1C,13.8
21,CCc1nnc(SCc2cn3c(C)cc(C)nc3n2)n1N,13.5

row,Structure (SMILES),"hERG current change (%, negative = inhibition) at 10uM [%]"
1,COc1ccc(CCN2C(=O)N(c3ccc(OC)cc3)C(=O)C2CC(=O)Nc2ccc(OC)cc2)cc1 (centres unmarked),7.46
2,CC(NS(=O)(=O)c1ccc(NC(=O)N2CCCCC2)cc1)c1ccccc1 (centres unmarked),3.56
3,COc1ccc(/C=C(\NC(=O)c2ccco2)C(=O)NCc2ccco2)cc1,8.89
4,Cc1cccc(C)c1-n1c(C)nn(CC#N)c1=O,19.1
5,CCCCCC1CC(CC(=O)NC(=S)Nc2ccc([N+](=O)[O-])cc2)C(=O)O1 (centres unmarked),-0.0907
6,CN(C(=O)c1ccc2c(c1)SC1=NS(=O)(=O)CCN12)C(c1ccccc1)c1ccccc1,-61
7,O=S1OCCN1c1ccccc1 (centres unmarked),10.4
8,CC(=O)Nc1ccc(S(=O)(=O)N2CCN(c3nc4ccccc4n3CC(C)C)CC2)cc1,-30.9
9,CC(C)(C)C(=O)N1CCN(c2ccc([N+](=O)[O-])c(NCC3CCCO3)c2)CC1 (centres unmarked),-20.8
10,c1ccc2[nH]c(CN3CCCCC3)nc2c1,1.41
11,c1ccc2oc(C3=NNC(=NC4CC4)SC3)cc2c1,-58.5
12,O=C1N=NC2=C1c1c3ccccc3c(O)n1CC2,3.49
13,CCN(CC)CCOCCOc1ccccc1F,-3.91
14,CCNc1ccc([N+](=O)[O-])cc1,4.89
15,CC(=O)Nc1cccc(NC(=O)c2cc([N+](=O)[O-])ccc2N2CCCCC2)c1,-69.3
16,CCOc1ccc(-n2c(CC)nc3ccccc3c2=O)cc1,1.33
17,CCC(=O)/C=C1\Sc2ccc(OC)cc2N1CCO,-0.298
18,CCOC(=O)c1c(NC(C)=O)sc2c(OCC(O)CN(CC)CC)c(Br)ccc12 (centres unmarked),-51.3
19,O=C(Cc1cccs1)N1CCCC(c2nc3c(nnn3Cc3ccc(F)cc3)c(=O)[nH]2)C1 (centres unmarked),-35.1
20,CCN(c1ccccc1)S(=O)(=O)c1ccc(NN)nc1,-12.2
21,O=C(Nc1ccc(Cl)cc1)N1CCCN(Cc2ccccc2F)C1,-26.3

row,Structure (SMILES),"hERG current change (%, negative = inhibition) at 10uM [%]"
1,CCN(CC)c1ccc(CN(C)CCc2ccc(OC)c(OC)c2)cc1,-66.1
2,CC/C(=N/N=C(\CC)c1ccccc1)c1ccccc1,5.16
3,COCCc1nn2c(=O)cc(COC(=O)c3cc(OC)c(OC)c(OC)c3)nc2s1,-22.6
4,OC1(c2cccs2)CN(c2ccc(Br)cc2)C2=[N+]1CCCS2.[Br-] (centres unmarked),-72.1
5,CCOC(=O)C1CCN(CC(O)COc2ccc(C(C)=O)cc2)CC1.Cl (centres unmarked),-47.7
6,Cc1ccccc1OCC(=O)N/N=C/c1c(C)nn(-c2ccccc2)c1Cl,1.74
7,O=S(=O)(c1ccc(F)cc1)N1CCN(c2ccccc2)CC1,-6.53
8,COc1cc([N+](=O)[O-])ccc1NC(=O)NCc1ccccn1,11.7
9,COc1ccc(C2(c3ccc(OC)cc3)NC(=O)N(CC(=O)Nc3ccc(OC(F)F)cc3)C2=O)cc1,-19.2
10,CC(C)(O)C#Cc1ccc(CN2CCC(CO)(CCc3ccccc3)CC2)cc1,-39.8
11,COc1ccc(-n2c(Cc3cccn3C)nnc2SCC(=O)Nc2cccc(F)c2)cc1,-54.3
12,CN(C)CCNC(=O)c1nn(C)c2c1CCc1ccccc1-2,-12.4
13,O=C1CC(N2CCOCC2)C(=O)N1CCc1ccccc1 (centres unmarked),6.86
14,O=C1NC(=Nc2ccccc2Cl)S/C1=C\c1cccc([N+](=O)[O-])c1,-0.316
15,CN1CCN(C(=O)COc2ccc(N(C)S(=O)(=O)c3ccc(F)cc3)cc2)CC1,-4.56
16,Cc1cccc(N2CCN(C(=O)C3CCN(c4nnc(-n5cccc5)s4)CC3)CC2C)c1 (centres unmarked),-55.8
17,CN1C(=O)C(C)(C)c2cc(S(=O)(=O)N3CCCC(C(=O)Nc4ccc(Cl)cc4)C3)ccc21 (centres unmarked),-9.27
18,CCN(CC)C(=O)CN1CCC(n2c(C)nc3cc(C(F)(F)F)ccc32)CC1,-32.8
19,CN1CCCC(OC(=O)COc2ccccc2)C1.Cl (centres unmarked),10.4
20,C=CC[n+]1c(C)csc1Nc1cccc(Br)c1.[Br-],-6.64
21,CCOc1ccc2nc(NC(=O)C3CCN(C(=O)c4ccco4)CC3)sc2c1,10.1

row,Structure (SMILES),"hERG current change (%, negative = inhibition) at 10uM [%]"
1,O=C(Nc1cccc(Cl)c1)NC1CC2CCC1C2 (centres unmarked),9.69
2,Cc1[nH]c(C)c(S(=O)(=O)Nc2ccccc2Cl)c1C(=O)N1CCCC1,15.7
3,CCOc1cc(CN2CCN(c3cccc(C(F)(F)F)c3)CC2)ccc1OC,-16.6
4,Cc1ccccc1OCC(=O)N1CCCCCCC1,1.22
5,O=C1CCc2cc(S(=O)(=O)NC3CCCCC3)cc3c2N1CC3,1.44
6,CN(C)CCNC(=O)c1ccc(CS(=O)(=O)c2ccc(Br)cc2)o1,-3.14
7,COCCNC(=O)Cn1cc2c(n1)CCC(C)C2 (centres unmarked),21.2
8,OCCC1CN(Cc2ccccc2-c2ccco2)CCN1C1CCCC1 (centres unmarked),-63.8
9,Clc1ccc(C2=CSC3=NCCN23)c(Cl)c1.[Br-],-59.4
10,Cc1oc(-c2ccc(Cl)cc2)nc1CN1CCCC(C(=O)NCc2cccnc2)C1 (centres unmarked),-60.8
11,CCCCn1c(SCC(=O)NNC(=O)c2ccco2)nnc1-c1ccco1,4
12,O=C(Nc1ccc(F)cc1)c1ccc(Br)c(S(=O)(=O)N2CCOCC2)c1,-58.8
13,COc1ccc2nc(/C=N/NC(=O)[C@H](C)NC(=O)OC(C)(C)C)ccc2c1,-7.25
14,Cc1ccc(S(=O)(=O)/N=C(\Sc2ccccc2)c2ccccc2)cc1,14.1
15,CCOc1ccc(OCCC(=O)OCC(=O)Nc2ccc3c(c2)OCCO3)cc1,-5.02
16,O=NN(CCc1ccncc1)c1ccc(OCc2ccccc2)cc1,-65.2
17,CC(=O)c1ccc(S(=O)(=O)N2CCN(c3nc(-c4cccnc4)nc4ccccc34)CC2)cc1,-40.4
18,O=C(NCc1ccccn1)c1ccc(Cl)c(S(=O)(=O)N2CCCCCC2)c1,-64.5
19,Cc1cccc(N2CCN(CC(O)COc3ccc(Cl)cc3)CC2)c1 (centres unmarked),-41.3
20,CC(C(=O)O)n1cc(Cl)cn1 (centres unmarked),8.82
